Screens as filed in PubChem BioAssay.
KCNQ2 enhance = KCNQ2 (rat) channel potentiation; O88943; actives 0.54% (n = 310,000); CHO-K1 KCNQ2, FluxOR thallium flux fluorescence; stronger effect = higher value; B-score at 10 µM;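 active = fluorescence ratio B-score at least 3 SD of library B-scores, with initial fluorescence B-score within 3 of them, cut at about 5.3 in these data; same plate scores as AID 2156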;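 note: B-score of peak minus minimum over baseline fluorescence ratio after K+ and Tl+ stimulus; positive B-score means potentiation of KCNQ2 with more thallium influx and brighter signal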
Target sequence (O88943 whole entry, looked up): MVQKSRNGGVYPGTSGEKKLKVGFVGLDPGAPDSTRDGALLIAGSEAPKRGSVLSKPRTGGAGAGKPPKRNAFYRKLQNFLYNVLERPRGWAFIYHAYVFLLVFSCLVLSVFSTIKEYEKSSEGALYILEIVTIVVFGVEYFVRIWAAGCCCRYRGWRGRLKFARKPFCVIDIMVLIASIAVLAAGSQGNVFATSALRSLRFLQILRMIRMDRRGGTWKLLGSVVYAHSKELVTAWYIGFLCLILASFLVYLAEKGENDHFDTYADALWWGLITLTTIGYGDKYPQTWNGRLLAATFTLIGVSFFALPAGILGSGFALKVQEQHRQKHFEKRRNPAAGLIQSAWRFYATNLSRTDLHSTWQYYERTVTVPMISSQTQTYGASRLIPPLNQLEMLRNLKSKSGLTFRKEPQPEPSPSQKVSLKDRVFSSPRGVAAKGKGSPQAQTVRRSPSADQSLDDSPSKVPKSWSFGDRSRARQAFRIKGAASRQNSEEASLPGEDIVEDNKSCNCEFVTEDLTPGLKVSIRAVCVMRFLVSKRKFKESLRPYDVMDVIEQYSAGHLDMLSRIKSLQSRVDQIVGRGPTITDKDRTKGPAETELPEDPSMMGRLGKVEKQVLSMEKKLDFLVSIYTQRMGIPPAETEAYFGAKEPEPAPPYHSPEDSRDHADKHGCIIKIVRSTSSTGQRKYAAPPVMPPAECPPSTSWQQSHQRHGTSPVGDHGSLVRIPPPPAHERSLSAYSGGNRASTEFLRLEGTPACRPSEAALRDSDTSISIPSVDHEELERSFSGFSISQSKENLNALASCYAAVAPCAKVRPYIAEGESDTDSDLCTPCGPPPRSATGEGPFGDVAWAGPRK
KCNQ2 block = blocks the rat KCNQ2 potassium channel. CHO-K1 KCNQ2, FluxOR thallium flux, 20 min; stronger effect = lower value. B-score at 10 µM. actives 1.1% (n = 310,000). O88943. AID 2156;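 active = fluorescence ratio B-score at most minus 3 library SDs, with starting brightness B-score within 2 library SDs, cut at about -5.5 in these data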
Kir21 confirm = confirmation of mouse Kir2.1 potassium channel inhibitors. actives 41% (n = 2,300). Kir2.1-expressing cells, FluxOR thallium flux fluorescence; stronger effect = lower value. shares compounds with KCNQ2 enhance. Tl flux remaining, % of negative control (stronger effect = lower value), % at 10 µM;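 active = Primary-screen hit whose thallium flux fell at least 3 control SD below untreated wells in both duplicates, with normal baseline fluorescence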;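 note: 0% = blank wells without stimulus and 100% = stimulated no-compound controls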
HEK293 Tl flux = parental HEK293 activity in Kir2.1 inhibitor counter-screen. parental HEK293 cells, FluxOR thallium flux fluorescence; 0% = unstimulated blank wells. actives 19% (n = 2,300). FluxOR signal as % of negative control (100 = no effect), % at 10 µM. shares compounds with KCNQ2 enhance. AID 2105;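 active = dye signal at least 3 control SD above or below untreated wells in both duplicates, raw fluorescence within 3, either direction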;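 note: percent is based on the flux ratio of peak minus minimum fluorescence over baseline F0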
CHO-K1 Tl ctr = parental CHO-K1 activity in KCNQ2 potentiator counter-screen; actives 43% (n = 1,200); shares compounds with KCNQ2 enhance; parental CHO-K1 cells, FluxOR thallium flux fluorescence; zero = vehicle mean+3SD, 100% = vehicle-minus-blank window; activity increase over 3SD of controls, % at 10 µM;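 active = signal rise of at least 3 SD above the untreated control mean, in both duplicate wells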;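 note: counter screen of KCNQ2 potentiator hits so any rise reflects channel-independent effects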
KCNQ1 pot spec = tests whether KCNQ2 potentiators also act on human KCNQ1 | AID 2283 | activation over 3SD threshold, % at 10 µM | shares compounds with KCNQ2 enhance | actives 28% (n = 1,200) | CHO KCNQ1 stable, FluxOR thallium flux fluorescence; beyond 3SD, as % of vehicle-control signal;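 active = fluorescence ratio rise of at least 3 SD of vehicle wells above their mean, in both replicate wells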;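 note: 0% = vehicle mean plus 3 SD and 100% = vehicle minus unstimulated blank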
KCNQ2 pot confirm = rat KCNQ2 channel potentiator confirmation | actives 68% (n = 1,200) | potentiation, less the hit threshold, % at 10 µM | shares compounds with KCNQ2 enhance | CHO-KCNQ2 cells, FluxOR thallium flux fluorescence;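 active = fluorescence ratio rising 3 SD or more over the vehicle control mean in both replicates, plus primary screen hit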;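 note: peak minus minimum thallium fluorescence divided by baseline after K/Tl stimulus; 0% = vehicle mean plus 3 SD and 100% = vehicle minus unstimulated blank difference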
Kir2-1 sel = tests whether KCNQ2 potentiators also affect mouse Kir2.1; shares compounds with KCNQ2 enhance; AID 2345; actives 2% (n = 1,200); activity over 3SD threshold, % at 10 µM; HEK293 Kir2.1, FluxOR thallium flux fluorescence;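 active = fluorescence ratio rise of at least 3 SD above the vehicle-control mean, seen in both replicates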;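 note: 0% = vehicle mean plus 3 SD and 100% = vehicle minus no-stimulus blank window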
KCNQ2 W236L MoA = rat KCNQ2 W236L mutant potentiation by KCNQ2 potentiators | shares compounds with KCNQ2 enhance | CHO KCNQ2-W236L, automated patch clamp current | current increase over 3SD of negative controls (%), stronger effect = higher value, % at 25 µM | actives 10% (n = 940) | AID 2558;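 active = current increase at least 3 SD of the untreated controls above them in both duplicate recordings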
Active calls of the source: *. Hits are enriched below; roughly 1.6% of the tested compounds scored in any of these assays.

Screening O=S(=O)(NCc1csc(-c2cccnc2)n1)c1ccc(Br)cc1 returned KCNQ2 enhance 0.45, KCNQ2 block inactive, Kir21 confirm 72.0%* and HEK293 Tl flux inactive.
c1ccc(-c2ccccc2OCCOCCN2CCc3ccccc3C2)cc1 was read as KCNQ2 block inactive, Kir21 confirm 50.5%* and HEK293 Tl flux inactive.
For Cc1ccc(N=Nc2c(N)[nH]n3c(=O)cc(-c4ccccc4)nc23)cc1 the results were KCNQ2 enhance 4.35 and KCNQ2 block inactive.
CN(CC(=O)Nc1c(Cl)cccc1Cl)C(=O)c1cc(-c2cccs2)nn1-c1ccccc1 was read as KCNQ2 block inactive.
`O=c1c2cc(Br)ccc2nc(-c2cccc(C(F)(F)F)c2)n1O` gave KCNQ2 enhance 27.7*, KCNQ2 block inactive, Kir21 confirm inactive, HEK293 Tl flux 611.0%*, CHO-K1 Tl ctr -11.5, KCNQ1 pot spec -12.6, KCNQ2 pot confirm 92.2*, Kir2-1 sel 13.8* and KCNQ2 W236L MoA inactive.
`O=C(CCC(=O)N1CCN(S(=O)(=O)c2ccc(Cl)cc2)CC1)Nc1ccc(Cl)cc1Cl` gave KCNQ2 enhance 0.1 and KCNQ2 block inactive.
`COc1ccc(-c2c(C(F)(F)F)[nH]n3c(=O)cc(-c4ccccc4)nc23)cc1` gave KCNQ2 enhance 15.3*, KCNQ2 block inactive, Kir21 confirm inactive, HEK293 Tl flux 225.0%*, CHO-K1 Tl ctr -18.4, KCNQ1 pot spec 65.5*, KCNQ2 pot confirm 49.3*, Kir2-1 sel -31.1 and KCNQ2 W236L MoA inactive.
For O=C(CSc1cn[nH]n1)Nc1ccc(Cl)cc1Cl the results were KCNQ2 block inactive.
O=C(N/C=C/c1ccco1)Nc1cccc(Cl)c1 was read as KCNQ2 enhance 13.5*, KCNQ2 block inactive, Kir21 confirm inactive, HEK293 Tl flux inactive, CHO-K1 Tl ctr -11.4, KCNQ1 pot spec -30.9, KCNQ2 pot confirm 61.1*, Kir2-1 sel -19.8 and KCNQ2 W236L MoA inactive.
COc1ccc(NC(=S)N2CCC(C(=O)c3ccc(C)cc3)CC2)c(OC)c1 was read as KCNQ2 block inactive.
COc1ccc(-c2nc3ccc(C)cn3c2NCc2ccc3c(c2)OCO3)cc1 was read as KCNQ2 enhance 0.61 and KCNQ2 block inactive.
`COc1ccc(S(=O)(=O)N2CCC3(CC2)OCCN3S(=O)(=O)c2cccs2)cc1OC` gave KCNQ2 enhance 0.05 and KCNQ2 block inactive.
`CCOC(=O)c1c(CN2CCOCC2)n(-c2ccccc2)c2cc(Br)c(OC)cc12` gave KCNQ2 block inactive.
Screening Cc1cc(C)n2nc(C(=O)Nc3ccn(Cc4ccccc4C)n3)cc2n1 returned KCNQ2 enhance 0.11 and KCNQ2 block inactive.
Screening CC12CCC(=O)N1C(C(=O)NCCc1ccccc1)CS2 (configuration not stated) returned KCNQ2 block inactive.
`NS(=O)(=O)c1ccc(NC(=O)COC(=O)CCc2ccccc2)cc1` gave KCNQ2 enhance 1.37 and KCNQ2 block inactive.
For COc1cc(C2Sc3ccccc3NC3=C2C(=O)OC3)cc(OC)c1OC (configuration not stated) the results were KCNQ2 block inactive.
For COc1cc(NC(=S)N2CCN(S(=O)(=O)c3ccc(C)cc3)CC2)cc(OC)c1 the results were KCNQ2 enhance 0.05 and KCNQ2 block inactive.
COCCNC(=O)CSc1nnc(NC(=O)C2CC(=O)N(c3ccccc3OC)C2)s1 (configuration not stated) was read as KCNQ2 enhance 0.81 and KCNQ2 block inactive.
Screening CC1(C)Cc2c(sc3c2c(N)nc(=S)n3Cc2ccc(Br)cc2)CO1 returned KCNQ2 block inactive.
`Cc1nn(C)c(C(=O)NC(=S)Nc2ccccc2Br)c1Cl` gave KCNQ2 enhance 6.84*, KCNQ2 block inactive, Kir21 confirm inactive, HEK293 Tl flux 215.5%*, CHO-K1 Tl ctr -0.3, KCNQ1 pot spec -7.5, KCNQ2 pot confirm 54.7*, Kir2-1 sel -20.1 and KCNQ2 W236L MoA inactive.
For CCCCC(=O)Nc1c2c(nn1-c1cccc(C)c1C)CS(=O)(=O)C2 the results were KCNQ2 enhance 0.83 and KCNQ2 block inactive.
`COc1ccc(CN(CC(=O)NCC2CCCO2)C(=O)CNS(=O)(=O)c2ccccc2)cc1` (configuration not stated) gave KCNQ2 enhance 0.61 and KCNQ2 block inactive.
Cc1cc(C)c(OCCCNCc2ccccc2)c(Br)c1 was read as KCNQ2 block inactive, Kir21 confirm 11.5%* and HEK293 Tl flux inactive.
Screening c1ccc(CCNc2ccnc3cc4ccccc4cc23)cc1 returned KCNQ2 enhance 0.82, KCNQ2 block inactive, Kir21 confirm inactive and HEK293 Tl flux inactive.
OCCN1CCN(CCCN2c3ccccc3Sc3ccc(C(F)(F)F)cc32)CC1 was read as KCNQ2 block inactive, Kir21 confirm 30.5%* and HEK293 Tl flux inactive.
`N#CCCN(Cc1cccs1)C(=O)Nc1ccc(F)cc1` gave KCNQ2 block inactive.
`COC(=O)Nc1ccc(S(=O)(=O)N2CCCC(C(=O)NC3CCS(=O)(=O)C3)C2)cc1` (configuration not stated) gave KCNQ2 enhance 0.84 and KCNQ2 block inactive.
Oc1ccccc1Nc1nc(NCC2CCCO2)c2ccccc2n1 (configuration not stated) was read as KCNQ2 block inactive, Kir21 confirm 45.5%* and HEK293 Tl flux inactive.
COc1cc(OC)c2c(-c3ccccc3)cc(=O)oc2c1C(CCN1CCCC(C)C1)c1ccc(N(C)C)cc1 (configuration not stated) was read as KCNQ2 block inactive.
